Measured values taken from PubChem BioAssay AID2380 (Sanford-Burnham Center for Chemical Genomics, 2010).
Out of some 330,000 compounds screened, about 960 (0.29%) were called active.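 Rule for the calls: active = compounds whose signal lies at least 3.5 SD above the mean of all wells on their plate; inactive = the rest.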 Shown is part of a subset that was picked to be rich in actives.

assay: small molecules increasing insulinoma cell replication – ATP luminescence, uHTS, primary screen (AID 2380); conditions: MIN6 cells proliferation, ATPlite luminescence, 48 h, at 10 µM, active compounds read high;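 note: 0% = DMSO-treated cells in low-serum medium and 100% = 10% serum control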

Structure (SMILES) | proliferation
COC(=O)C1=C(c2ccc(Cl)c(C(F)(F)F)c2)C[C@@H]2CC[C@H]1N2C(=O)NC(C)C | -1.97% [100% = growth in 10% serum, cells starved in 0.2% serum] (inactive)
CC(=O)c1ccc(OC(NC(=O)Cc2ccccc2)C(Cl)(Cl)Cl)cc1 (stereo not given) | -1.48% (inactive)
COc1ccc(C(=O)CC2C(=O)N(C)C(=O)N(C)C2=O)cc1 | -0.73% (inactive)
c1cc2c(cc1CCNC1CCCCCC1)OCO2 | 8.35% (active)
COC(=O)COc1cc(C)cc2oc(=O)c3c(c12)CCCC3 | 5.08% (active)
CCC1(C)CC(CCNCc2ccc(N(C)C)cc2)(c2ccc(F)cc2)CCO1 (stereo not given) | -4.45% (inactive)
O=C(N/N=C/c1c(O)n(Cc2ccccc2)c(=O)[nH]c1=O)c1ccccc1 | 5.26% (active)
O=c1[nH]c(=O)n(Cc2ccccc2)c(O)c1/C=N/Nc1c(F)c(F)c(F)c(F)c1F | 1.39% (inactive)
COc1ccc(CNCCc2ccc3c(c2)OCO3)c(OC)c1OC | 5.73% (inactive)
COc1cc(OC)cc(C2(C#N)CCN(C)CC2)c1 | -0.56% (inactive)
CCOc1cccc(=NC2CCCCC2)c2c(C)[nH]c(C)c12 | -3.34% (inactive)
O=C(N/N=C/c1c(O)n(C2CC2)c(=S)[nH]c1=O)c1ccccc1 | -1.64% (inactive)
Cc1cc(OCc2cc(C(=O)O)oc2C)c2c3c(c(=O)oc2c1)CCCC3 | -3.8% (inactive)
c1ccc(CCNC2CCCCCC2)cc1 | 1.52% (inactive)
CC1(C)Cc2c(C#N)c(N3CCNCC3)nc(-c3ccco3)c2CS1 | -3.88% (inactive)
